# Assay results taken from PubChem BioAssay (NCI).
# This is part of a sample that, as a whole, favours compounds with a hit. Of some 83,000 tested, about 20% had one in any assay.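 Single-concentration screen, 48 h exposure, 96-well plates. Endpoint: percent growth. Below 10 = active.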 Unmarked numbers belong to inactive results. The source made the active and inactive calls.
# Experiments:
# Assay in all cases: NCI-60 one-dose screen, 48 h (100 = growth as untreated, 0 = no growth, -100 = all killed)
# DU-145 prostate = conditions: 10 µM unless noted
# K-562 leukemia = conditions: 10 µM unless noted
# MALME-3M melanoma = conditions: 10 µM unless noted
# MDA-MB-231 breast = conditions: 10 µM unless noted
# RXF 393 renal = conditions: 10 µM unless noted
# SF-268 CNS = conditions: 10 µM unless noted
# SF-295 CNS = conditions: 10 µM unless noted
# SF-539 CNS = conditions: 10 µM unless noted
# M14 melanoma = conditions: 10 µM unless noted
# UACC-257 melanoma = conditions: 10 µM
Compound,growth (DU-145 prostate),growth (K-562 leukemia),growth (MALME-3M melanoma),growth (MDA-MB-231 breast),growth (RXF 393 renal) [%],growth (SF-268 CNS) [%],growth (SF-295 CNS),growth (SF-539 CNS),growth (M14 melanoma),growth (UACC-257 melanoma) [%]
Cc1ccc(S(=O)(=O)OCC(=O)Nc2ccc(C(=O)O)c(O)c2)cc1,100%,70.2%,106%,97.2%,63.1,97,110%,96.1%,95.4%,
O=S(=O)(NCCCNc1cc(-c2cn(-c3ccccc3)nc2-c2cccc(O)c2)ccn1)c1cccc(F)c1,59.4%,1.85% (active),37.9%,7.26% (active),40.1,60.7,9.83% (active),45.1%,42.3%,
Nc1c(C(=O)Nc2cccc(C(F)(F)F)c2)sc2nc3c(cc12)C(O)CCC3 (centres undefined),9.15% (active),14.4%,51.2%,61.9%,,45.6,27.2%,21.6%,30.9%,44.2
CCCCCCc1nc2c(c(C)nn2-c2ccccc2)c2c1CCCCC2,108%,111%,105%,,115,105,103%,105%,118%,93.3
CC(C)C(C(=O)CCN(C)C)c1ccc(Cl)cc1 (centres undefined),88.6%,96.7%,-90.7% (active),101%,,100,106%,103%,92.5%,
Cc1cc(Cl)ccc1OC(C)C(=O)Nc1nnc(C2CC2)s1 (centres undefined),102%,120%,119%,95.1%,,111,89%,101%,113%,
CCCCCCCC/C=C\CCCCCCCCOc1ccccc1CCOP(=O)(O)OCC[N+](C)(C)C,86.6%,72.7%,93%,73.9%,,44.9,69.2%,84.8%,84.4%,
O=S(=O)(NCCCNc1nccc(-c2c(-c3ccc(F)c(O)c3)nc3sccn23)n1)c1ccc(Cl)cc1,87.4%,44.2%,2.69% (active),66.4%,,82.8,106%,103%,18.1%,
CCN1C(=O)N(CC)C2C1NN=c1s/c(=C\c3cccc(F)c3)c(=O)n12 (centres undefined),5.59% (active),8.99% (active),48.7%,25.8%,,58.3,9.94% (active),-9.53% (active),47.6%,
CCN1C(=O)N(CC)C2C1NN=c1s/c(=C3\C(=O)N(C4CCCC4)c4ccccc43)c(=O)n12 (centres undefined),7.65% (active),4.67% (active),57.4%,19.7%,,43.4,-6.11% (active),-39.3% (active),2.66% (active),
CCC(=O)Nc1ccccc1C#C/C=C\C#Cc1ccccc1SC,77.3%,56%,76.8%,47.9%,,63.9,59.8%,60.1%,59.9%,
CCCn1c(=S)sc2c(Cl)nc(C)nc21,124%,103%,104%,89.1%,,98.5,101%,93.3%,101%,
CCCCCCCCCN1C(=O)/C(=c2\sc3n(c2=O)C2C(NN=3)N(CC)C(=O)N2CC)c2ccccc21 (centres undefined),69.8%,21.3%,50.7%,63.9%,,50.9,61%,8.03% (active),90.8%,
CCN1C(=O)/C(=c2\sc3n(c2=O)C2C(NN=3)N(CC)C(=S)N2CC)c2ccccc21 (centres undefined),115%,98%,93.2%,96.3%,,90.2,100%,96.3%,96.2%,
CCOC(=O)c1ccccc1NC(c1ccccc1)c1ccc2cccnc2c1O (centres undefined),36.9%,30.2%,54.4%,,25,28.6,25.4%,11.8%,15.7%,22.1
O=C1Nc2cc(Cl)ccc2Oc2cc(Oc3ccccc3)ccc21,71.5%,25.5%,87.1%,63.9%,,63,49%,64.7%,41.1%,

Compound,growth (DU-145 prostate),growth (K-562 leukemia),growth (MALME-3M melanoma),growth (MDA-MB-231 breast),growth (RXF 393 renal) [%],growth (SF-268 CNS) [%],growth (SF-295 CNS),growth (SF-539 CNS),growth (M14 melanoma),growth (UACC-257 melanoma) [%]
Oc1ccc(N=Cc2ccccc2)cc1,89.5%,32.6%,83.5%,,114,95.9,112%,94.9%,91.5%,106
C=CC(=O)N[C@H](/C=C/C(=O)OCC)Cc1ccc(-c2cc(Cl)cc(Cl)c2)cc1,91.1%,89.4%,87.6%,72.9%,,84.7,83.1%,99.9%,88.7%,
CCn1cc(C2NC(=O)c3cc(F)ccc3N2)c2cccc(Cl)c21 (centres undefined),11.6%,5.32% (active),53.7%,19%,,41.2,10.4%,-26.6% (active),1.23% (active),
CC(C)(C)c1cn2cccc(C(=O)N3CCN(CC(=O)Nc4ccc(Cl)cc4C(=O)c4ccccc4Cl)CC3)c2n1,73.3%,33.5%,86.4%,73.5%,,85.8,-5.34% (active),51.4%,48.5%,
COc1ccc(/C=c2\sc3n(c2=O)C2C(NN=3)N(C)C(=O)N2C)cc1 (centres undefined),9.2% (active),-34.6% (active),25%,42.5%,,71.3,-7.19% (active),-16.6% (active),15.4%,
COc1ccc(C(=O)N2CCN(C(=O)c3cc(OC)c(OC)c(OC)c3)CC2)cc1OCCCCOc1cc2c(cc1OC)C(=O)N1CCC[C@H]1C=N2,113%,116%,126%,82.4%,,126,109%,98.9%,115%,
C/C1=C\CCC2(C)OC2CC2CCC(C)(O)C(CC1)C2(C)C (centres undefined),96.1%,104%,93.5%,105%,,103,55.5%,88.1%,98.7%,
CCN1C(=O)N(CC)C2Nn3c(s/c(=C4\C(=O)N(C5CCCC5)c5ccccc54)c3=O)=NC21 (centres undefined),43.6%,22%,70.9%,58.1%,,59.5,60.6%,37%,91.9%,
CCCCCC/C=C\CCCCCCCCOc1ccc(CCOP(=O)(O)OCC[N+](C)(C)C)cc1,98%,74.8%,103%,88.3%,,66.7,89.9%,94.7%,88.1%,
CSc1ccccc1C#C/C=C\C#Cc1ccccc1N1CCCCC1=O,107%,143%,89.2%,90.8%,,101,111%,93.4%,104%,
C/C(=N\NC(=O)CC#N)c1cc2cc(Cl)ccc2o1,103%,96.6%,102%,93.9%,,102,99.7%,82.9%,104%,
COc1ccc(NC(=S)/N=c2\oc3c(OC)cccc3cc2-c2cc3ccccc3[nH]2)cc1,62.6%,81.4%,63.5%,42.2%,,73,84.6%,26.4%,93.5%,
Clc1nc(Cl)c2ncn(C/C=C/Cn3cnc4c(Cl)nc(Cl)nc43)c2n1,44.2%,17.4%,111%,96.4%,,62.3,60.4%,46.8%,101%,
COc1cccc2cc(-c3cc4ccccc4[nH]3)/c(=N/C(=S)Nc3ccccc3)oc12,74.4%,84.4%,78.9%,61.6%,,70.6,87.1%,33%,70.6%,
Cc1cc(C(=O)CSc2nc3ccccc3c(=O)[nH]2)c(C)n1C,102%,110%,87.5%,90.4%,,110,81.9%,90.2%,112%,
